Experimental findings from the OligoGym collection are described below.
Also: reference of the scale not given here.

The target in one assay is COX10. Put plainly: pooled miR-30 sensor sort-seq; sequence = guide strand. Conditions: shRNA.
As for TGATTGGATGTTATCTACCTAC, the sensor-assay potency score (higher = more potent) was -0.498.

Take TTATCTACCTACAATCCCTTTA: the sensor-assay potency score (higher = more potent) is -0.2.

TTCTTTGTCCTATTCATGTTTG: the sensor-assay potency score (higher = more potent) was -0.705.

Regarding TTGTTTAACTCTCCCACCCCGA, the sensor-assay potency score (higher = more potent) was -0.416.

The target in another assay is COX19. Described as above. As to conditions: shRNA.
For TTCTGCACAAAGCATTTTCAAA, the sensor-assay potency score (higher = more potent) is -1.5.

With TTTTACATTCACCTAAGTGATC, the sensor-assay potency score (higher = more potent) was -1.57.

With TAGTCAAGTCTCCAAATCCCAG, the sensor-assay potency score (higher = more potent) was -1.71.

In the case of ATTATTGTTATGAAGACACTTC, the sensor-assay potency score (higher = more potent) turned out to be 0.267.

On to ATTGTTATGAAGACACTTCATG, for which the sensor-assay potency score (higher = more potent) was -0.941.

With TTCACCTAAGTGATCCAGCGGG, the sensor-assay potency score (higher = more potent) is -0.488.

In turn, ATCAATTTTCTCTCCATCCTGC came in with a sensor-assay potency score (higher = more potent) of 0.0848.

Take TATTGTTATGAAGACACTTCAT: the sensor-assay potency score (higher = more potent) was determined as 0.108.

For ATGAATTTCTCTTTAAAGCTTT, the sensor-assay potency score (higher = more potent) is -0.368.

In the case of TAAAGCTTTTACATTCACCTAA, the sensor-assay potency score (higher = more potent) was determined as 0.0153.

Turning to TTCCACTAGTCAAGTCTCCAAA, the sensor-assay potency score (higher = more potent) is -0.858.

As for TAAATATTCTTTTGATTCCTTT, the sensor-assay potency score (higher = more potent) was -0.553.
